Reference: PubChem BioAssay
For some of these results: Entries with a potency or affinity are not part of this list. Active and inactive are the calls of the source.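 The calls were made as follows, unless noted: active = primary screen inhibitor hit that blocks the TRPC4 channel at some tested dose, yielding a dose curve; inactive = the rest.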

How the values were obtained:
[1] = tested on: TRPC4 beta (transient receptor potential cation channel C4), mouse; experiment: TRPC4 cation channel opening, retest – cell-based, Fluo4 calcium, HEK293 TRPC4beta/mu-opioid, duplicates, 10 µM, confirmation (AID 2426;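 active = fluorescence ratio normalized to control raised more than 50% in primary screen plus both repeat runs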;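 as to activation: percent rise of integrated ratio over buffer wells lacking compound which define 0%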); details: Fluo4 calcium fluorescence, at 10 µM; hits give high values
[2] = tested on: transient receptor potential cation channel C4 beta (TRPC4), mouse; experiment: TRPC4 cation channel opening, second retest – cell-based, second round, Fluo4, HEK293 TRPC4beta/mu-opioid, 1 µM, confirmation (AID 2461;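 active = primary screen active and over 50% activation in each of two duplicate runs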); details: Fluo4 calcium fluorescence, at 1 µM; hits give high values
[3] = tested on: TRPC4 (transient receptor potential cation channel C4 beta), mouse; experiment: potentiation of DAMGO EC20 TRPC4 response – cell-based, second round, Fluo-4, HEK293 TRPC4beta/mu-opioid, 1 µM, confirmation (AID 2554;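 active = primary screen hit whose fluorescence ratio, in both repeats, exceeds the weak agonist control mean by 3 SD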); details: DAMGO EC20, Fluo-4 calcium flux, at 1 µM; hits give high values
[4] = tested on: TRPC4 beta (transient receptor potential cation channel C4), mouse; experiment: potentiation of DAMGO EC20 TRPC4 response – cell-based, Fluo-4, HEK293 TRPC4beta/mu-opioid, confirmation (AID 2555;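 active = primary screen hit whose calcium fluorescence ratio, in both repeats, exceeds the weak agonist control mean by 3 SD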); details: DAMGO EC20, Fluo-4 calcium flux, at 10 µM; hits give high values
[5] = target: Short transient receptor potential channel 4 (Mus musculus) (UniProt Q9QUQ5); experiment: blockers of DAMGO-evoked TRPC4 calcium flux – cell-based, Fluo4, HEK293 TRPC4beta/mu-opioid, confirmation (AID 2636;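 active = calcium signal cut by more than 3 SD below the full-agonist control yet still positive, in both repeats and the earlier primary screen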); details: at 10 µM; hits give high values
[6] = target: Short transient receptor potential channel 4 (Mus musculus) (UniProt Q9QUQ5); experiment: blockers of DAMGO-evoked TRPC4 calcium flux – cell-based, second round, Fluo4, HEK293 TRPC4beta/mu-opioid, 1 µM, confirmation (AID 2637;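 active = calcium signal ratio cut to more than 3 SD under the fully stimulated control mean yet still positive, in both repeats and the primary screen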); details: at 1 µM; hits give high values
[7] = target: Short transient receptor potential channel 4 (Mus musculus) (UniProt Q9QUQ5); experiment: calcium entry via TRPC4 opening agents – cell-based, HEK293 TRPC4/mu-opioid, Fluo-4 calcium, dose response (AID 434937;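 active = primary screen activator hit with a dose response curve and TRPC4 channel activation at any tested dose; inactive = no activation, no dose response, or not a primary hit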)
[8] = target: Short transient receptor potential channel 4 (Mus musculus) (UniProt Q9QUQ5); experiment: potentiation of DAMGO-evoked TRPC4 calcium signal – cell-based, HEK293 TRPC4/mu-opioid, Fluo-4 calcium, EC20 DAMGO, dose response (AID 434941;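 active = earlier screen potentiator hit that boosts the TRPC4 ion channel at some dose, with a dose response; inactive = no potentiation, no dose response, or not a prior hit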;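 also: calcium entry triggered by an EC20 dose of DAMGO at the co-expressed mu-opioid receptor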)
[9] = target: Short transient receptor potential channel 4 (Mus musculus) (UniProt Q9QUQ5); experiment: block of DAMGO-driven TRPC4 calcium entry – cell-based, HEK293 TRPC4/mu-opioid, Fluo-4 calcium, dose response (AID 434942)
[10] = target: Short transient receptor potential channel 6 (Mus musculus) (UniProt Q61143); experiment: TRPC6 blockade by TRPC4 inhibitor hits – cell-based, HEK293, membrane potential dye, duplicate, selectivity assay for TRPC4 inhibitor project, confirmation (AID 434948;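 active = active in primary screen and both duplicates, each dropping signal beyond three positive-control SD with fluorescence still positive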); details: HEK293 TRPC6, membrane potential dye fluorescence, at 10 µM, stimulated with maximal-effect acetylcholine; hits give high values
[11] = target: Short transient receptor potential channel 6 (Mus musculus) (UniProt Q61143); experiment: TRPC6 opening by TRPC4 activator hits – cell-based, HEK293, membrane potential dye, duplicate, selectivity assay for TRPC4 activator project, confirmation (AID 434950;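 active = membrane potential signal rise above negative control mean plus 3 SD in both duplicates, also active in the earlier TRPC4 screen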); details: HEK293 TRPC6, membrane potential fluorescence, at 10 µM; activation: hits give high values; outcome: activation
[12] = target: Short transient receptor potential channel 6 (Mus musculus) (UniProt Q61143); experiment: positive modulators of mouse TRPC6 channel – HEK293 cells, membrane potential dye, duplicate, selectivity assay for TRPC4 potentiator project, confirmation (AID 434952;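 active = compound raising the membrane signal above positive-control mean plus 3 SD in both repeats, and a primary screen hit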); details: HEK293 TRPC6, membrane potential dye fluorescence, at 10 µM, maximal acetylcholine added after compound; hits give high values
[13] = target: Short transient receptor potential channel 4 (Mus musculus) (UniProt Q9QUQ5); experiment: calcium flux activators in TRPC4/5HT1a cells, counter-screen for TRPC4 activator project, cell-based, second counter screen, HEK293 TRPC4/5HT1a, Fluo-4 (AID 434977;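 active = calcium signal rise above buffer-control mean plus 5 SD in both duplicates, and also a hit in the primary screen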;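 as to activation: plate controls were assay buffer for no effect and maximal serotonin response for full effect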); details: Fluo-4 calcium flux, at 10 µM; hits give high values
[14] = serotonin-gated TRPC4 signal block – cell-based, second counter screen, HEK293 TRPC4/5HT1a, Fluo-4, counter-screen for TRPC4 inhibitor project, confirmation (AID 434978;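 active = primary screen active whose calcium signal fell more than 3 SD beyond the full-serotonin control mean in both duplicate plates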;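 also: serotonin given first at submaximal then at maximal dose after compound preincubation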); details: Fluo-4 calcium flux, at 10 µM, serotonin added to trigger calcium flux; hits give high values
[15] = tested on: TRPC4 (mouse), co-expressed with 5HT1a in HEK293; experiment: enhancement of serotonin-evoked TRPC4 response – cell-based, second counter screen, HEK293 TRPC4/5HT1a, Fluo-4, counter-screen for TRPC4 potentiator project, confirmation (AID 434979;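 active = signal rise over 3 SD above mean of control wells given weak agonist, in both repeats and first screen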); details: Fluo-4 calcium flux, at 10 µM, serotonin added at its EC20 dose; hits give high values
[16] = nonspecific calcium rise without TRPC4 – cell-based, HEK293 mu-opioid receptor line, counter-screen for TRPC4 activator project, confirmation (AID 449723;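 active = hit in primary screen, with calcium signal over 5 SD above buffer well mean in both duplicates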;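 also: counter screen cells carry the mu-opioid receptor alone and lack TRPC4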); details: HEK293 mu-opioid cells, Fluo-4 calcium fluorescence, at 10 µM; hits give high values
[17] = nonspecific potentiation of DAMGO calcium response – cell-based, HEK293 mu-opioid receptor line, counter-screen for TRPC4 allosteric potentiator project, confirmation (AID 449724;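 active = calcium signal rise more than 3 SD above the low-dose agonist control mean, in both duplicate plates and the primary screen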); details: HEK293 mu-opioid receptor cells, Fluo-4 calcium flux, at 10 µM, compound added before EC20 DAMGO stimulus; hits give high values

Sequence of Short transient receptor potential channel 4 (Mus musculus) (Q9QUQ5 whole entry, looked up): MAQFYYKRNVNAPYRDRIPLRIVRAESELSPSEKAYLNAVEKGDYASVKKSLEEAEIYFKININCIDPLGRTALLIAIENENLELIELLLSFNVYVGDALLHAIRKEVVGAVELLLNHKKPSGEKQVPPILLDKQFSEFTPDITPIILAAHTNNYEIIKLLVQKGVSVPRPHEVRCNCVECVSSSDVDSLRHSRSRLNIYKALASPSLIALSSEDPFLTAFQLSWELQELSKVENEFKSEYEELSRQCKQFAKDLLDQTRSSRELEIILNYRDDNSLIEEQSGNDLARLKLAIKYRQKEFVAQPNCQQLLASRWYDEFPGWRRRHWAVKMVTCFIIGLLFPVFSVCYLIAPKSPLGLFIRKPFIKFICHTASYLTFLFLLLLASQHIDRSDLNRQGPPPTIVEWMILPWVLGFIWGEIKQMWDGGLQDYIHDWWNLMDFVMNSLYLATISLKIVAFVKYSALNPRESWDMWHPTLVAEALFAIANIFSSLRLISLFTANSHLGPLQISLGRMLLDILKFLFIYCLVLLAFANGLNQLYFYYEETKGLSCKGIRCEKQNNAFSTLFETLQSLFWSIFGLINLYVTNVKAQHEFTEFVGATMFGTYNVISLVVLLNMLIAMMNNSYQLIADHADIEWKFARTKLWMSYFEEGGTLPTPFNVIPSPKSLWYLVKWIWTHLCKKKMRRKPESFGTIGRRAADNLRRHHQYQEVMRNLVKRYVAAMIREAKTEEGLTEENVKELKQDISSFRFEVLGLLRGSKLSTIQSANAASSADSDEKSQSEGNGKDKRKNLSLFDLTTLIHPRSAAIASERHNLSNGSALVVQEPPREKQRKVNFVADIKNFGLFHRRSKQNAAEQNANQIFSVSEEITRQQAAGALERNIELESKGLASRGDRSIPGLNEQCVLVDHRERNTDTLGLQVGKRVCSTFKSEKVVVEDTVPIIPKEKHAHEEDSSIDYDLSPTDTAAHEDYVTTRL
Sequence of Short transient receptor potential channel 6 (Mus musculus) (Q61143 whole entry, looked up): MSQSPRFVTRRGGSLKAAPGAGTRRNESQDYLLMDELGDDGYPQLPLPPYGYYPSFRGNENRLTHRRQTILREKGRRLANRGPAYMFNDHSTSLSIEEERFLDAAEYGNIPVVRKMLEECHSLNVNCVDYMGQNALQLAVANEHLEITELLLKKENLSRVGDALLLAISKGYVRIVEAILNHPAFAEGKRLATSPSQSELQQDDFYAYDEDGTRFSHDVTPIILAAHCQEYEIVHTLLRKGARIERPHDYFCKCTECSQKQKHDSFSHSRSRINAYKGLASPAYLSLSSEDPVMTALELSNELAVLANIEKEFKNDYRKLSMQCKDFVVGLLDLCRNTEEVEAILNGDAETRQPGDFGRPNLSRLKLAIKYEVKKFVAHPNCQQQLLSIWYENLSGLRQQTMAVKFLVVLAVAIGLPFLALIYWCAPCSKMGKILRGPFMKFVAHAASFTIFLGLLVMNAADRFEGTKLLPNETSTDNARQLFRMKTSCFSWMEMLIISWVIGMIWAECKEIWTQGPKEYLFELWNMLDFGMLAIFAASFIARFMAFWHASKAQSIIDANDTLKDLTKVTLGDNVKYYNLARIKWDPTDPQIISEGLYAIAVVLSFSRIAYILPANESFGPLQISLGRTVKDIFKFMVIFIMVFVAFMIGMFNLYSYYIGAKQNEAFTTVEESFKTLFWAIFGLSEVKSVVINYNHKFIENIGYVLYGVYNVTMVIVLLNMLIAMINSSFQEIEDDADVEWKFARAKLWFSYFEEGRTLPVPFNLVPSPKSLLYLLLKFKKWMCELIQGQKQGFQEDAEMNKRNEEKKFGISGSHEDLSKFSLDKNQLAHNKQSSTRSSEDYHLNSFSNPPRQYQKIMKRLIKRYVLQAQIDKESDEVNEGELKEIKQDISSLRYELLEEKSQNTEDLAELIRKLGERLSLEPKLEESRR

CC(=O)n1cc([C@@H]2C=C(C(=O)NCc3ccccc3)O[C@H](OCc3ccc(CO)cc3)C2)c2ccccc21
active: potentiation [15] 14.7%
inactive: outcome [1] | outcome [2] | outcome [3] | outcome [4] | outcome [5] | outcome [6] | outcome [7] | outcome [8] | outcome [9] | outcome [10] | outcome [11] | outcome [12] | outcome [13] | outcome [14] | outcome [16] | outcome [17]

c1ccc(C2(CN3CCNC[C@H]3Cc3cccc4ccccc34)CC2)cc1
inactive: outcome [2] | outcome [3] | outcome [4] | outcome [5] | outcome [6] | outcome [7] | outcome [8] | outcome [9] | outcome [10] | outcome [11] | outcome [12] | outcome [14] | outcome [15] | outcome [16] | outcome [17]
active: activation [1] 161% | activation [13] 5.82%

CCCc1ccc(OCc2ccc(C(=O)N3CCSCC3)o2)cc1
inactive: outcome [1] | outcome [2] | outcome [3] | outcome [5] | outcome [6] | outcome [7] | outcome [8] | outcome [9] | outcome [10] | outcome [11] | outcome [12] | outcome [13] | outcome [14] | outcome [16] | outcome [17]
active: potentiation [4] 36% | potentiation [15] 30.2%

O=[N+]([O-])c1ccc(N2CCCC2)nc1N1CCCC1
inactive: outcome [1] | outcome [2] | outcome [3] | outcome [4] | outcome [5] | outcome [6] | outcome [7] | outcome [8] | outcome [9] | outcome [10] | outcome [11] | outcome [12] | outcome [13] | outcome [14] | outcome [15] | outcome [16] | outcome [17]

CCOc1ccc2ccccc2c1/C=N/NC(=O)c1cc(C)[nH]n1
inactive: outcome [1] | outcome [2] | outcome [3] | outcome [4] | outcome [5] | outcome [6] | outcome [7] | outcome [8] | outcome [9] | outcome [10] | outcome [11] | outcome [12] | outcome [13] | outcome [14] | outcome [15] | outcome [16] | outcome [17]

c1ccc(-c2cnc(SCCN3CCOCC3)n2CC2CCCO2)cc1 (stereo not drawn)
inactive: outcome [1] | outcome [2] | outcome [3] | outcome [4] | outcome [5] | outcome [6] | outcome [7] | outcome [8] | outcome [9] | outcome [10] | outcome [11] | outcome [12] | outcome [13] | outcome [14] | outcome [15] | outcome [16] | outcome [17]

Cc1ccc(NC(=O)Nc2cccc([N+](=O)[O-])c2)nc1
active: potentiation [3] 12% | potentiation [15] 24.5%
inactive: outcome [1] | outcome [2] | outcome [4] | outcome [5] | outcome [6] | outcome [7] | outcome [8] | outcome [9] | outcome [10] | outcome [11] | outcome [12] | outcome [13] | outcome [14] | outcome [16] | outcome [17]

CC(C)Cn1c(O)c(N=NC(=O)c2cccc(S(=O)(=O)N3CCCCC3)c2)c2ccccc21
inactive: outcome [1] | outcome [2] | outcome [3] | outcome [5] | outcome [6] | outcome [7] | outcome [8] | outcome [9] | outcome [10] | outcome [11] | outcome [12] | outcome [13] | outcome [14] | outcome [15] | outcome [16] | outcome [17]
active: potentiation [4] 15%

O=C1Cc2ccccc2Sc2c(OCCN3CCCCC3)cccc21
inactive: outcome [1] | outcome [2] | outcome [3] | outcome [4] | outcome [5] | outcome [6] | outcome [7] | outcome [8] | outcome [9] | outcome [10] | outcome [11] | outcome [12] | outcome [13] | outcome [14] | outcome [15] | outcome [16] | outcome [17]

Cn1c(SCCOc2ccccc2F)nc2ccccc2c1=O
inactive: outcome [1] | outcome [2] | outcome [3] | outcome [5] | outcome [6] | outcome [7] | outcome [8] | outcome [9] | outcome [10] | outcome [11] | outcome [12] | outcome [13] | outcome [14] | outcome [15] | outcome [16] | outcome [17]
active: potentiation [4] 10%

CC(C)c1nc(N2CCOCC2)c(C#N)c2c1CCCC2
inactive: outcome [1] | outcome [2] | outcome [3] | outcome [4] | outcome [5] | outcome [6] | outcome [7] | outcome [8] | outcome [9] | outcome [10] | outcome [11] | outcome [12] | outcome [13] | outcome [14] | outcome [15] | outcome [16] | outcome [17]

Clc1ccc(OCCn2ccnc2)c(Br)c1
inactive: outcome [1] | outcome [2] | outcome [3] | outcome [5] | outcome [6] | outcome [7] | outcome [8] | outcome [9] | outcome [10] | outcome [11] | outcome [12] | outcome [13] | outcome [14] | outcome [16] | outcome [17]
active: potentiation [4] 13% | potentiation [15] 12.6%

CCN1CCN(c2nc(N)c([N+](=O)[O-])c(Nc3ccc(C)c(C)c3)n2)CC1
inactive: outcome [1] | outcome [2] | outcome [3] | outcome [4] | outcome [5] | outcome [6] | outcome [7] | outcome [8] | outcome [9] | outcome [10] | outcome [11] | outcome [12] | outcome [13] | outcome [14] | outcome [16] | outcome [17]
active: potentiation [15] 10.5%

CCN(CC)CCOCCOc1ccc(Cl)c2ccccc12
inactive: outcome [1] | outcome [2] | outcome [3] | outcome [4] | outcome [5] | outcome [6] | outcome [7] | outcome [8] | outcome [9] | outcome [10] | outcome [11] | outcome [12] | outcome [13] | outcome [14] | outcome [16] | outcome [17]
active: potentiation [15] 11%
